In PubChem BioAssay AID1928 (Vanderbilt High Throughput Screening Facility, 2009):

Each molecule was assayed against Muscarinic acetylcholine receptor M5 (Homo sapiens) (UniProt P08912) (assay: hM5 positive allosteric modulation, ACh fold-shift, SAR follow-up, selectivity assay for M4 PAM project, cell-based, analogs, calcium (AID 1928)). Conditions: hM5-expressing cells, ACh CRC fold-shift; series mostly up to 1 µM; ACh response, % max: at the top concentration; call rule not given here.
Chain of Muscarinic acetylcholine receptor M5 (Homo sapiens) (P08912 whole entry, looked up): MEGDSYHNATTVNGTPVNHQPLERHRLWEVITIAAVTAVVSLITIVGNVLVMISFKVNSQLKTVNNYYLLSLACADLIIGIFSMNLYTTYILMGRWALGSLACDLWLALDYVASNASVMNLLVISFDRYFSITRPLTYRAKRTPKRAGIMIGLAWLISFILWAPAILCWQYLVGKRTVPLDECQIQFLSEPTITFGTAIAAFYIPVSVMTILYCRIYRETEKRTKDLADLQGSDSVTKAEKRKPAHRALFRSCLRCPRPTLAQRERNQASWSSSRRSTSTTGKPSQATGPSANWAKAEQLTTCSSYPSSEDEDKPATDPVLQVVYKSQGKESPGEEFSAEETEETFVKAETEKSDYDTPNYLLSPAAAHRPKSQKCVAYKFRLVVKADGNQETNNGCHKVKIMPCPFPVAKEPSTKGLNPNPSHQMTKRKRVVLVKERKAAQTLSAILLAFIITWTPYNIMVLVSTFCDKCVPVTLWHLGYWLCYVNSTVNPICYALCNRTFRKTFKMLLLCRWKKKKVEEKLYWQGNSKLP

ACh response, % max, inactive:
Cc1cc(OCc2ccncc2)nc2sc(C(=O)NCc3cc(F)ccc3F)c(N)c12 92.8
Cc1cc(OCc2ccncc2)nc2sc(C(=O)NCc3cccc(F)c3F)c(N)c12 92.3
Cc1cc(OCCN2CCOCC2)nc2sc(C(=O)NC(C)(C)C)c(N)c12 93.7
COc1ccc(CNC(=O)c2sc3nc(OCc4ccncc4)cc(C)c3c2N)cc1 96.3
